About 83,000 compounds went through this panel and 20% of them were active in at least one assay; those are over-represented in the sample as a whole.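 A percent growth of 40 corresponds to 60% growth inhibition; 0 means no net growth; -100 means all cells died. Active threshold: below 10.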 Values without a mark were called inactive. Calls of active or inactive are those of the source.

What all share (assay): NCI-60 one-dose screen, 48 h (100 = growth as untreated, 0 = no growth, -100 = all killed)
What all share (details): 10 µM unless noted

The test system of test [1] is T-47D breast.
The test system of test [2] is BT-549 breast.
Test [3] relates to MDA-MB-435 melanoma.
The subject of test [4] is SW-620 colon.
The subject of test [5] is MCF7 breast.
In test [6] the test system is HCT-116 colon.
For test [7], the system named is HCC-2998 colon.
The subject of test [8] is KM12 colon.

On to `COC(=O)CCCNC(=O)C(=O)c1c(O)c(O)c(C(C)C)c2cc(C)c(-c3c(C)cc4c(C(C)C)c(O)c(O)c(C(=O)C(=O)NCCCC(=O)OC)c4c3O)c(O)c12`, for which the growth in test [1] is 4.43% (active); in test [2], 8.07% (active); in test [3], 13%; in test [4] it was 19.2%; in test [5], 10.9%; in test [6], -30.9% (active). For the same compound, the results for the growth in test [7] and in test [8] were 29.5% and 8.55% (active), respectively.

For `CCc1cc(Cc2cc(CC)cc(C(C)(C)C)c2O)c(O)c(C(C)(C)C)c1`, the growth in test [1] is -0.979% (active); in test [2], 40.5%; in test [3] it was 18.4%; in test [4], 23.3%; in test [5], 11.2%; in test [6] it was 6.96% (active). For the same compound, the figures for the growth in test [7] and in test [8] were 4.71% (active) and 19.4%, respectively.

On to `C=C(Cl)COC(=O)C(C)(C)O`, for which the growth was 99.1% in test [1]; 104% in test [2]; 104% in test [3]; 107% in test [4]; 93.3% in test [5]; 99.4% in test [6]. Moreover, the growth in test [7] and in test [8] was 102% each time.

In the case of `Cc1nn(-c2ccccc2)c2c1C(c1ccc([N+](=O)[O-])cc1)C(C#N)=C(N)O2` (configuration not stated), the growth in test [1] is 98.4%; in test [2], 123%; in test [3], 121%; in test [4], 119%; in test [5], 96.7%; in test [6], 95.8%. Also, the growth is 105% in test [7] and 109% in test [8].

Regarding `Cc1ccc(O)c(C(=O)c2ccccc2Cl)c1`, the growth in test [1] was 108%; in test [2], 93.8%; in test [3] it was 93.2%; in test [4] it was 98.4%; in test [5] it was 101%; in test [6], 99%. In addition, the growth in test [7] is 56.2%; in test [8], 116%.

As for `COc1ccc(OC)c(/C=C2\COc3ccc(O)c(O)c3C2=O)c1`, the growth was 25.2% in test [1]; 39% in test [2]; 12.1% in test [3]; 9.79% (active) in test [4]; 14.9% in test [5]; 3.33% (active) in test [6]. In addition, the results for the growth in test [7] and in test [8] were 53.9% and 16.4%, respectively.

Take `CCCCCCNC(=O)c1cc(NCc2cc(O)ccc2O)ccc1O`: the growth in test [1] is 21.3%; in test [2], 22.4%; in test [3], 71.5%; in test [4] it was 76.8%; in test [5], 54.9%; in test [6], 75%. The growth in test [7] is 105%; in test [8] it was 69.1%.

Regarding `N=C(N)c1ccc(-c2ccc(-c3ccc(Cl)cc3Cl)o2)cc1`, the growth was 57.6% in test [1]; 94.7% in test [2]; -63.6% (active) in test [3]; -67.3% (active) in test [4]; -73.7% (active) in test [5]; -68.8% (active) in test [6]. In addition, the results for the growth in test [7] and in test [8] were -93.2% (active) and -77.7% (active), respectively.

As for `N#Cc1c(NC(=O)c2ccc(Br)cc2)sc2c1CCCC2`, the growth was 47.2% in test [1]; 52.2% in test [2]; -22.8% (active) in test [3]; 19.2% in test [4]; 13.1% in test [5]; 22.3% in test [6]. Also, the results for the growth in test [7] and in test [8] were 68.6% and 25.3%, respectively.

In the case of `Cc1nc(Nc2cccc(NC(=O)Nc3ccc(Cl)cc3)c2)c2ccccc2n1`, the growth in test [1] was 71.2%; in test [2] it was 101%; in test [3] it was 79.3%; in test [4], 46.7%; in test [5], 78.1%; in test [6] it was 67.1%. In addition, the figures for the growth in test [7] and in test [8] were 106% and 69.7%, respectively.

On to `NC(=O)c1c(NC(=O)c2ccccn2)sc2c1CCC(=O)C2`, for which the growth in test [1] was 5.3% (active); in test [2], 5.57% (active); in test [3], 21.3%; in test [4] it was 14.7%; in test [5], 39.1%; in test [6], 9.08% (active). Also, the figures for the growth in test [7] and in test [8] were 81% and 6.82% (active), respectively.

`C=C1C(=O)O[C@H]2[C@H]1CC/C(COC(=O)/C=C\C(=O)NCc1ccc(Cn3c(=O)sn(-c4ccc(Cl)cc4)c3=O)cc1)=C\CC[C@@]1(C)O[C@@H]21`: the growth is -44.1% (active) in test [1]; -40.9% (active) in test [2]; -80.3% (active) in test [3]; -65.7% (active) in test [4]; -52% (active) in test [5]; -66% (active) in test [6]. The growth in test [7] was -76.8% (active); in test [8], -72.7% (active).

For the compound `CCCCOc1nc2ccc(Cl)cc2cc1/C=C/C(=O)/C=C1/CC(c2cc3cc(Cl)ccc3nc2OCCCC)Nc2ccccc2N1` (configuration not stated), the growth in test [1] is 83.5%; in test [2] it was 96.6%; in test [3], 104%; in test [4] it was 98.7%; in test [5] it was 74.2%; in test [6], 97.6%. Moreover, the results for the growth in test [7] and in test [8] were 91.5% and 101%, respectively.

With `NC(=S)c1csc(CCNC(=O)c2ccccc2)n1`, the growth was 103% in test [1]; 96.5% in test [2]; 110% in test [3]; 105% in test [4]; 90.7% in test [5]; 97.6% in test [6]. Further, the growth in test [7] was 103%; in test [8] it was 109%.

The record behind these values is PubChem BioAssay (NCI).
